This is one part of a sample in which hits are shown more often than they occur.
ERK EGF block: qHTS Assay for Inhibitors of the ERK Signaling Pathway using a Homogeneous Screening Assay; Stimulation with EGF; 0.41% of 130,000 active; AID 1454, 2008; Potency, µM (series often up to 11.5 µM), inactives show top-dose activity change, negative = inhibition, hits mostly inhibitors; HEK293-V1b, EGF-stimulated phospho-ERK AlphaScreen;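 note: potency is the fitted concentration of half-maximal effect; plate controls were stimulated vehicle wells for no effect and unstimulated vehicle basal for full effect; nearly all actives have a fitted effect of over 55% in size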
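Compounds are titrated over HEK293-V1b cells kept overnight in 1% FBS. After 30 min at 37C, EGF (25 nM final) triggers ERK phosphorylation for 5 min, measured by AlphaScreen in lysates.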
pERK EGF inh: Confirmation Concentration-Response Assay for Inhibitors of the ERK Signaling Pathway using a Homogeneous Screening Assay; Stimulation with EGF. shares compounds with ERK EGF block. HEK293 EGF-stimulated ERK phosphorylation, AlphaScreen. Potency, µM (series often up to 57.5 µM), without a hit: top-dose activity change, negative = inhibition, hits mostly inhibitors. 60% of 60 active. AID 1725, 2009
cRaf kinase inh: Assay for Inhibitors of the ERK Signaling Pathway using a Homogeneous Screening Assay: c-Raf Inhibition. 70 tested, under 10 active. AID 1728, 2009. activity change, negative = inhibition, % at 76.9 µM. shares compounds with ERK EGF block. c-Raf kinase inhibition, homogeneous biochemical assay
Target sequence (P04049 whole entry, looked up): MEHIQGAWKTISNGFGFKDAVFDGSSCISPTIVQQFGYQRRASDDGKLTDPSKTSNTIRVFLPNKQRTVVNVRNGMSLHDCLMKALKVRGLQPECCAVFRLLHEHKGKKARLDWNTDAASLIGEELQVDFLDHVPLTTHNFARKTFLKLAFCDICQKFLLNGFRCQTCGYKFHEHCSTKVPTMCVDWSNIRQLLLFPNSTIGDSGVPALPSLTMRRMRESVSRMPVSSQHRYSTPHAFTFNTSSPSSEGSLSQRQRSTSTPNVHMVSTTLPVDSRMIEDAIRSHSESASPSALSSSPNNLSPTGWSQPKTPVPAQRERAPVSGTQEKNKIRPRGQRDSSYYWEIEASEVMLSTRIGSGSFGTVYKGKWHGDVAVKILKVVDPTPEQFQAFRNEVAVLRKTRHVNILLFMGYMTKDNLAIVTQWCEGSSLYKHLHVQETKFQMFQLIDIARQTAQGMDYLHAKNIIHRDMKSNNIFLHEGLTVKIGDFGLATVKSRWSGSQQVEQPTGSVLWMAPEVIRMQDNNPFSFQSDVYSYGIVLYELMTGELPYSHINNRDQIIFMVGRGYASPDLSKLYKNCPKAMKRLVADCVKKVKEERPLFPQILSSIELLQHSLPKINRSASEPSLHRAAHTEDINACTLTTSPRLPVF
MEK1 kinase inh: Assay for Inhibitors of the ERK Signaling Pathway using a Homogeneous Screening Assay: MEK Inhibition. shares compounds with ERK EGF block. homogeneous MEK kinase activity assay, ERK pathway. Potency, µM (highest dose often 76.9 µM), for the others: at the highest dose activity change, negative = inhibition, actives largely listed as inhibitors. 70 tested, under 10 active. AID 1732, 2009
* hit, by the source's call; ? = inconclusive; / = no result shown; [ ] = dose if it differs, or a comment. Calls come from the whole dose curve; as a rule, active = well fitted curve in the direction sought with a large enough effect; inconclusive = small, poorly fitted or top-dose-only effect, or another doubt; inactive = no such curve, though single readings can be large; an effect the other way counts as inactive or inconclusive.

SMILES | ERK EGF block | others
O=C1NN(c2ccccc2)C(=O)/C1=C/c1ccc(-c2ccc(Cl)c(C(=O)O)c2)o1 | -8.2%
CN(C)CCOC(c1ccc(Cl)cc1)c1ccccn1 (centres undefined) | 18.0%
Cn1c(=O)c2c(Nc3ccc(F)cc3)cc(=O)n(-c3ccccc3)c2n(C)c1=O | 2.4%[57.5 µM]
COc1ccc(-n2c(=O)c(C)nc3cnc(Nc4ccccc4)nc32)cc1 | 1.3%
CC(=O)N1CCC(=NNc2nc3ccccc3s2)CC1 | ? | pERK EGF inh=?;cRaf kinase inh=?;MEK1 kinase inh=-3.9%
COc1cccc(C(=O)CC2c3c(c(Br)c4c(c3OC)OCO4)CCN2C)c1 (centres undefined) | -2.5%
Cn1c(=O)cc(Nc2ccccc2)c2c(=O)n(-c3ccccc3)c(=O)n(-c3ccccc3)c21 | 5.01µM* | pERK EGF inh=10µM*;cRaf kinase inh=-4.7;MEK1 kinase inh=-15.3%
Nc1ncnc(Nc2cccc(F)c2)n1 | -5.0%[57.5 µM]
O=c1cc(-c2ccccc2)oc2cc(O[C@@H]3O[C@H](CO)[C@@H](O)[C@H](O)[C@H]3O)c(O)c(O)c12 | 3.5%
COc1ccc(/C(O)=C2/C(=O)C(=O)N(c3ncccn3)C2c2ccc(OC)cc2)cc1 (centres undefined) | -3.2%
COc1ccc(C2=C(Nc3ccccc3)c3ccccc3C2=O)cc1 | -1.7%
CS(=O)(=O)Nc1cccc(-c2ccc3ncnc(Nc4ccc(F)cc4)c3c2)c1 | 1.12µM* | pERK EGF inh=1.41µM*;cRaf kinase inh=-35.5;MEK1 kinase inh=17.9%
COc1cccc(OCc2ccc(C(=O)NCC3CCCO3)cc2)c1 (centres undefined) | 3.7%
CCOC(=O)c1cc(N)cc([N+](=O)[O-])c1 | 16.4%
CCOC(=O)N1CCc2c(sc(NC(=O)CN3CCOCC3)c2C#N)C1 | -7.6%[57.5 µM]
COc1cc(OC)c2ccc(=O)oc2c1C(CCN1CCCC(C)C1)c1ccc(N(C)C)cc1 (centres undefined) | -20.4%[57.5 µM]
COc1ccc(C(=O)N2CCC3(CCN(CC(C)C)CC3)CC2)cc1 | 11.0%
COCOc1cc(OC)ccc1C(=O)/C=C/c1cccc(C(F)(F)F)c1 | -11.1%
COc1cccc(-c2coc3ccc(Br)cc3c2=O)c1 | -2.5%
O=[N+]([O-])c1ccc(Nc2nc(Cl)nc(NCCO)n2)cc1 | 5.0%
CCN(CC)CCCC(C)n1c(-c2ccccc2)nc2c(NCCO)nc(C)nc21 (centres undefined) | -1.7%
COc1cccc2[nH]c3c(N4CCC5(CC4)OCCO5)ncnc3c12 | -4.7%[57.5 µM]
CC(C)CN1CC[C@@]2(CCCN(C(=O)c3cnccn3)C2)C1 | -3.2%
COc1cccc2sc(Nc3nc4ccc(NC(C)=O)cc4s3)nc12 | 1.2%
COc1ccc2nc3cccc(OC)c3nc2c1 | 7.0%
SMILES | ERK EGF block | others
COc1ccc(-c2cc(C(=O)NN)[nH]n2)cc1 | 0.8%
Cc1cccc(Nc2nc3ccccc3n3nnnc23)c1 | -3.7%
CNCCCCc1cnc(C)c2[nH]c3ccccc3c12 | -4.0%
N#Cc1cccc(CS(=O)(=O)c2nnnn2C2CCCCC2)c1 | -4.0%
NCCC[C@@H](CC(=O)N[C@@H]1CCNC[C@H]1C(=O)N[C@H](CC(=O)N[C@@H](CCC(=O)O)CC(=O)O)Cc1ccccc1)NC(=O)C[C@H](Cc1ccccc1)NC(=O)[C@@H]1CCCC[C@H]1N | -2.9%
CC(C)OC(=O)/C(=C/c1ccco1)c1ccccc1 | -6.1%[57.5 µM]
CC1=C(C(=O)O)N2C(=O)C(NC(=O)C(N)c3ccccc3)C2SC1 (centres undefined) | 22.3%
CC(=O)Nc1ccc(C(=O)OCC(=O)/C(C#N)=C(\C)N)cc1 | 25.9%
C=CCC(C)(O)c1cccc(Br)c1 (centres undefined) | -9.6%
CCNc1ncc2nc(CCc3ccccc3)c(=O)n(C)c2n1 | -3.1%
Clc1ccccc1-c1nccc(-n2ccnc2)n1 | 26.3%
COC(=O)C1(C(=O)OC)Cc2conc2[C@H]1c1ccccc1 | -2.2%
Nc1ccccc1C(=O)CC(N)C(=O)O (centres undefined) | -10.2%
CC(C)[N+]1(C)[C@@H]2CC[C@H]1CC(OC(=O)[C@@H](CO)c1ccccc1)C2 (some centres undefined) | -3.6%
COc1ccc(C(=O)OC(COc2ccccc2)Cn2ccnc2)cc1 (centres undefined) | 7.08µM* | pERK EGF inh=14.1µM*;cRaf kinase inh=-8.4;MEK1 kinase inh=-14.8%
COC(=O)c1ccc(C23CC2(C(NP(=O)(c2ccccc2)c2ccccc2)c2ccccc2)C3)cc1 (centres undefined) | 1.9%
CC(=O)Nc1ccc(Nc2ccc3c4c(cc(=O)n3C)-c3ccccc3C(=O)c24)cc1 | 7.6%
O=S(=O)(c1ccc(Cl)c(NC(=S)Nc2ccccc2N2CCOCC2)c1)N1CCOCC1 | 3.1%

Screening results (PubChem BioAssay)
